Source: PubChem BioAssay (The Scripps Research Institute Molecular Screening Center)
ADAM17 inh – ADAM17 inhibitors, primary screen, biochemical, QFRET; Disintegrin and metalloproteinase domain-containing protein 17 (Homo sapiens), P78536; recombinant ADAM17, EDANS/DABCYL FRET peptide cleavage; inhibition, % at 6.95 µM; 370,000 tested, 0.83% active; AID 720648, 2013;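 active means inhibition above the mean of compounds lying between control limits plus 3 SD, set per campaign, cut at about 8.5% in these data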;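 further: 0% = DMSO-only wells as the low control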
PLCg1 inh – PLC-gamma1 enzyme inhibitors, primary screen, biochemical, fluorescence, purified enzyme | 1-phosphatidylinositol 4,5-bisphosphate phosphodiesterase gamma-1 (Homo sapiens), P19174 | fluorogenic substrate | inhibition, % at 12.2 µM | 370,000 tested, 0.84% active | AID 720700, 2013
Target sequence (P19174 whole entry, looked up): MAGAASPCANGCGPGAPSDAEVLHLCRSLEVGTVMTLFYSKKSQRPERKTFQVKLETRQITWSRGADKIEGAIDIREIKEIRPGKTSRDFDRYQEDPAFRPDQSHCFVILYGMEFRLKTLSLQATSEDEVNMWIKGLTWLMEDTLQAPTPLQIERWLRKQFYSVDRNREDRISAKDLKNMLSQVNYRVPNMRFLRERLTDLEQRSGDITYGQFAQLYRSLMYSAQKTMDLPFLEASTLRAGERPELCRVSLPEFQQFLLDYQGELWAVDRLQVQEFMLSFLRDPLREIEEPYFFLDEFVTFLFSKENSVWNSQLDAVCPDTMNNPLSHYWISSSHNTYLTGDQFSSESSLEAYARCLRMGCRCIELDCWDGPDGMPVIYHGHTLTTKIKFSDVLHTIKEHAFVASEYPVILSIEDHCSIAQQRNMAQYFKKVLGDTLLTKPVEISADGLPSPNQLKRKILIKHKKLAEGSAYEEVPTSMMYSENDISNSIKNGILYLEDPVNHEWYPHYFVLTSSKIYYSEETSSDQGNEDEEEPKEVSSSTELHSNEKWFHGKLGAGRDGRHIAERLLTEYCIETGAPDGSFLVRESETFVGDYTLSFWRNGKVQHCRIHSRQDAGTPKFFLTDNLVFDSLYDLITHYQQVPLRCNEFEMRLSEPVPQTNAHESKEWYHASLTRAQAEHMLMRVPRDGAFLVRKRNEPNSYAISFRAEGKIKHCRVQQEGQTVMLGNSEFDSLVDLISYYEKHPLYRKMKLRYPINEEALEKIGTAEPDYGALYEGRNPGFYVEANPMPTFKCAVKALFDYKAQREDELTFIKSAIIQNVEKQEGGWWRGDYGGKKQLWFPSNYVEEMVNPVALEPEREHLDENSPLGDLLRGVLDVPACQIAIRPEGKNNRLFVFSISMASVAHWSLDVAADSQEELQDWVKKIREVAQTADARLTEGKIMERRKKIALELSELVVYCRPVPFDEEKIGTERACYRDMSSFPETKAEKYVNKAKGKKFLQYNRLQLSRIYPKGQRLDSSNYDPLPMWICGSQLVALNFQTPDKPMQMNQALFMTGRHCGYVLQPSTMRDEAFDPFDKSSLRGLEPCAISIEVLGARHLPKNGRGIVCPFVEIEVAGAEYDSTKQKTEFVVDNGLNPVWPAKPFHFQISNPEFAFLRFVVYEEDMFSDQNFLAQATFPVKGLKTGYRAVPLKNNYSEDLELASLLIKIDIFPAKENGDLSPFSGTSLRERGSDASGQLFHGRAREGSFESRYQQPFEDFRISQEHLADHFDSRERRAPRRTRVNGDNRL
PLC-beta3 inh – human PLC-beta3 inhibitors, primary screen, biochemical, fluorescence. 1-phosphatidylinositol 4,5-bisphosphate phosphodiesterase beta-3 (Homo sapiens), Q01970. Purified PLC-beta3, fluorogenic substrate. inhibition, % at 12.2 µM. 370,000 tested, 0.18% active; in the data active means inhibition above about 11%;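 further: 0% = median of compound wells on plate and 100% = full blocker control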
proKLK7 act – proKLK7 zymogen activators, primary screen, biochemical, fluorescence intensity. 370,000 tested, 0.9% active. purified proKLK7, EDANS-DABCYL substrate fluorescence; 100% is mature enzyme control, 0% vehicle. activation, % at 7 µM. Kallikrein-7 (Homo sapiens), P49862;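 active means activation above the mean of all tested compounds plus 3 SD, computed per campaign excluding outliers beyond control limits, cut at about 13% in these data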
ADAM10 inh – human ADAM10 inhibitors, primary screen, biochemical, QFRET, HTS; recombinant ADAM10, EDANS/DABCYL FRET peptide cleavage, 3 h; inhibition, % at 7 µM; Disintegrin and metalloproteinase domain-containing protein 10 (Homo sapiens), O14672; 370,000 tested, 0.62% active;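 active means inhibition above a per-campaign cutoff equal to the mean of compounds falling between control-based bounds plus 3 SD, cut at about 20% in these data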;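 further: 0% = DMSO wells while the 100% control is not disclosed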
PLCgamma1 ctr – PLC-gamma1 enzyme inhibitors, counter-screen for PLC-beta3 inhibitor project, biochemical, fluorescence. 3,300 tested, 3.1% active. purified PLC-gamma1, fluorogenic substrate. AID 743258, 2014. shares compounds with PLCg1 inh. inhibition, % at 12.3 µM
PLCb3 confirm – PLC-beta3 inhibitor confirmation, biochemical, fluorescence, purified enzyme. shares compounds with PLCg1 inh. fluorogenic substrate fluorescence. inhibition, % at 12.3 µM. 3,300 tested, 1% active. AID 743261, 2014; in the data active means inhibition above about 11%
* hit, by the source's call; . = no result shown. Compounds with a hit are over-represented: about 2.9% of the library has one in this group of screens. Unless noted, no stated cut-off is given here; in the data, active means inhibition above about 9.5%; inactive means the rest.

SMILES	ADAM17 inh	PLCg1 inh	PLC-beta3 inh	proKLK7 act	ADAM10 inh	PLCgamma1 ctr	PLCb3 confirm
O=C(COc1ccc(F)cc1)c1ccc2c(c1)CCCC2	5.9	9.5*	7.1	-0.6	8.3	-3.6	-1.6
CC(C)C(NC(=O)c1ccccc1)C(=O)OCC(=O)N1CCN(c2ccccc2)CC1 (stereo unspecified)	5.6	11.1*	-5.5	0.3	2.2	-1.2	0.3
COc1ccccc1C(C#N)N1N=C(C)CC1(C)C (stereo unspecified)	-2.5	-1.4	2.5	-0.2	-1.1	.	.
CN(C(=O)CC1C(=O)NCCN1Cc1ccccc1C(F)(F)F)C1CCOCC1 (stereo unspecified)	-15.9	-27.4	-50.7	-0.4	-48.1	.	.
CCOc1cc(C(=O)N2CCC(CC3CC(c4ccccc4)=NO3)(C(=O)NCc3ccc(OC)cc3)CC2)cc(OCC)c1OCC (stereo unspecified)	8.5	-0.8	4.2	0.9	5.7	.	.
N#Cc1ccc(N2CCCC2C(=O)O)c([N+](=O)[O-])c1 (stereo unspecified)	-1.0	4.5	3.2	0.5	5.3	.	.
O=C(O)c1ccccc1NS(=O)(=O)c1ccc(N/N=C/c2cccc(O)c2O)c([N+](=O)[O-])c1	7.9	9.6*	1.4	0.6	9.3	3.9	0.6
O=c1cc(CSc2nnc(Nc3ccccc3)s2)nc2sccn12	-5.9	-14.7	-22.2	0.5	-13.0	.	.
NC1=NC2(CCCCC2)n2c(nc3ccccc32)N1	1.9	-1.0	2.3	0.0	1.7	.	.
Cc1nc2ccccn2c1C(=O)NCc1ccc2c(c1)OCO2	0.9	10.2*	0.5	0.0	1.0	-5.2	-2.3
O=C(c1cnsn1)N1CCN(c2ccccc2)CC1	2.5	7.0	10.9*	-0.1	1.8	-1.4	1.3
COc1ccc(C2=CC(=O)CC(c3ccc(F)cc3)C2)cc1 (stereo unspecified)	-2.8	1.7	-7.0	0.1	-6.0	.	.
COc1ccc(Br)cc1CN(C)C(=O)c1ccncc1	-0.3	-1.4	-3.5	0.2	1.2	.	.
COc1ccc(CN(C(=O)c2snc(C(N)=O)c2N)C(C(=O)NC2CCCC2)c2ccc(OC)c(OC)c2)cc1 (stereo unspecified)	-34.0	-42.4	-58.4	-0.9	-101.3	.	.
O=C(CCn1c(=S)oc2ccccc21)Nc1cccc(O)c1	3.8	7.9	11.6*	-0.4	11.9	-4.4	-4.7
Cc1ccsc1/C=C1\SC(N)=NC1=O	7.9	10.1*	9.2	-0.1	18.1	-3.4	-1.6
CCCN1CCC(C(=O)NC(c2ccc(Cl)cc2)c2ccsc2)CC1 (stereo unspecified)	5.0	9.7*	2.4	0.8	4.7	-3.4	1.8
COC(=O)C1=C(C)N(Cc2ccccc2)C(=NCc2cccc(C(F)(F)F)c2)N[C@H]1c1cccc(F)c1	0.2	12.8*	3.4	-0.4	2.0	-7.2	-8.9
CC(CNC(=O)c1cc(COc2c(F)cccc2F)on1)Oc1cccnc1 (stereo unspecified)	-4.7	0.6	-4.2	0.5	-3.4	.	.
CCN1CCN(CCc2nc3cc([N+](=O)[O-])ccc3n2C)CC1	1.2	12.2*	-3.5	-0.7	14.0	-0.6	2.1
O=[N+]([O-])c1ccc(N2CCCC2)cc1N1CCCC1	4.7	9.6*	3.6	-0.8	6.0	-4.5	-2.7
CC(=O)Nc1ccc(-c2csc(Nc3ncccn3)n2)cc1	-1.3	9.9*	-3.6	0.7	10.1	1.8	3.8
CS(=O)(=O)c1ccc2nc(NC(=O)c3cc4ccccc4o3)sc2c1	-1.9	-26.7	-27.2	0.1	-5.3	.	.
C[C@@]12C(=O)Nc3ccc(Cl)cc3C(=O)N1[C@H]1c3cc(Cl)ccc3OC[C@@H]1[C@@H]2c1ccccc1	7.1	0.9	-0.5	-1.4	10.1	.	.
Cc1noc(C(=O)NCC2CCCO2)c1Cl (stereo unspecified)	-0.6	-0.2	-8.6	0.6	2.8	.	.
CSCCCNC(=S)Nc1ccc(N2CCOCC2)cc1	-2.9	1.0	-7.3	0.1	-6.0	.	.
